This is a sample that favours compounds with a hit; in the whole collection about 0.51% have one here.
FMDV Renilla: shows antiviral activity in FMDV Renilla assay. FMDV replicon cells, Renilla luciferase signal. 120,000 tested, 0.32% active. Potency, µM (doses to about 57.5 µM), usual class: inhibitors; also: nearly all actives have a fitted effect of over 55% in size
FMDV antiviral: antivirals against foot and mouth disease virus | FMDV antiviral cell assay, firefly luciferase signal | Potency, µM (doses to about 57.5 µM), hits mostly inhibitors | 120,000 tested, 0.23% active; also: nearly all actives have a fitted effect of over 60% in size
A number is an active result; i = inactive; ? = inconclusive; [ ] = remark or other dose. Calls follow the shape of the full dose curve.

SMILES	FMDV Renilla	FMDV antiviral
O=C(CSc1ncnc2ccccc12)c1ccc2c(c1)OCCCO2	14.1µM	i
COc1ccc(NC(=O)COc2ccccc2C)c2cccnc12	14.1µM	?
Cc1cccc(-c2ocnc2C(=O)Nc2ccc(Cl)cc2)c1	i	i
CCN(CC)c1ccc(NC(=O)c2sc3nc4c(cc3c2N)CN(C)CC4)cc1	i	i
CCCNc1ncnc2onc(-c3ccc(C)cc3)c12	i	i
O=C(Nc1ccc(-n2cccn2)c(F)c1)C1CCN(C(=O)c2ccco2)CC1	i	i
CCS(=O)(=O)c1ncc(N(Cc2ccccc2)Cc2ccco2)c(C(=O)Nc2cccc(Cl)c2C)n1	i	i
Cc1ccc(C2=NC(C(F)(F)F)(C(F)(F)F)c3c(n(-c4ccccc4)c(=O)[nH]c3=O)N2)cc1	i	i
CCOC(=O)N1CCc2c(sc(NCc3ccc(OC)c(OC)c3OC)c2C(=O)Nc2ccc(OC)cc2OC)C1	i	i
COc1ccc(Cl)cc1-n1c(/C=C/c2cccc3ccccc23)nc2ccccc2c1=O	i	i
CCc1ccc(NC(=O)c2sc3nc4c(cc3c2N)CN(C(C)C)CC4)cc1	25µM	i
O=C(Nc1nc(-c2ccncc2)cs1)c1ccc(S(=O)(=O)N2CCCCC2)cc1	i	i
O=c1[nH]c(=O)n(Cc2ccccc2)c2c1C(C(F)(F)F)(C(F)(F)F)N=C(c1cccs1)N2	?	20µM
Cc1nc2ccc(C(=O)NC3CCC(C)CC3)cc2nc1C (configuration not stated)	i	i
COc1ccc(-c2noc(N3CCN(c4ccc(Cl)cc4)CC3)n2)cc1OC	i	i
O=C(Nc1nc(C23CC4CC(CC(C4)C2)C3)cs1)c1ccncc1	8.9µM	14µM
COc1ccc(NC(=O)CCCS(=O)(=O)c2nc(-c3ccc(OC)c(OC)c3)cc(C(F)(F)F)n2)cc1OC	i	28µM
O=C(Nc1cccc(C(F)(F)F)c1)C(=Cc1cccc(Oc2ccccc2)c1)C(=O)Nc1cccc(C(F)(F)F)c1	3.98µM	4.47µM
CNC(=O)c1ccc(OCc2coc(-c3cccc(F)c3)n2)cc1	i	i
CC(c1ccccc1)N(C)C(=O)CSc1nc2ccccc2o1 (configuration not stated)	i	i
COCCn1c(SCc2nc(-c3cccc(C(F)(F)F)c3)no2)nc2ccsc2c1=O	i	i
Cn1c(=O)c2c(nc(NCCO)n2Cc2ccc(Cl)cc2)n(C)c1=O	?	13µM
CCOc1ncccc1C(=O)N(Cc1nnc(-c2ccccc2Cl)o1)C(C)C	i	i
CCc1ccc2occ(CC(=O)Nc3ccc(C)c(C)c3)c2c1	?	25µM
Cc1nc2cc(NC(=O)c3ccc(C(C)(C)C)cc3)ccc2o1	4.47µM	7.94µM
SMILES	FMDV Renilla	FMDV antiviral
CCCCC(=O)N/N=C(\C)c1ccc(C)c(C)c1	i	i
CCN(CC)CCNC(=O)c1ccc2ccccc2n1	i	i
Cc1cc2c(cc1C)NC(c1ccccc1)C1=C(CC(C)(C)CC1=O)N2 (configuration not stated)	i	i
COc1cc(S(=O)(=O)NCc2ccco2)ccc1NC(C)=O	i	i
Cc1nc2ccccc2nc1SCC(=O)N(C)C(C)c1ccc(F)cc1 (configuration not stated)	35.5µM	28.2µM
c1ccc(CNc2nc(Nc3ccccc3)nc3ccccc23)cc1	12.6µM	?
CC1CCCCC1NC(=S)NCC(C)(C)N1CCOCC1 (configuration not stated)	i	i
c1ccc(Nc2nc(NCc3ccco3)c3ccccc3n2)cc1	?	i
COc1ccc(N2CCN(C(=O)CCc3c(C)nc4cc(-c5ccc(OC)cc5OC)nn4c3C)CC2)cc1	i	i
CCCCCCNc1nc2c(c(=O)n(C)c(=O)n2C)n1Cc1cccc(C)c1	i	i
CCOc1ccc(NC(=O)COc2ccc(OC)cc2)c2cccnc12	i	i
Cc1ccccc1-c1cc(C(=O)NCCC(c2ccccc2)c2ccccc2)c2ccccc2n1	i	i
CNC(=O)C1CN(C(=O)CCc2ncc(-c3ccccc3)o2)c2ccccc2O1 (configuration not stated)	i	i
CC(C)CCC(C)NC(=O)c1ccc(CN2CCCC2=O)cc1 (configuration not stated)	i	i
Cc1ccccc1-n1nnnc1SCc1nc(N)c2ccccc2n1	i	i
CCc1ccc(NC(=O)C(C)Sc2cccc[n+]2[O-])cc1 (configuration not stated)	i	i
COc1ccc(C(=O)Nc2cnc3c(cnn3C(C)C)c2)cc1S(=O)(=O)N1CCCC1	?	31.6µM
O=C(Nc1ccnn1Cc1cccs1)c1ccc(S(=O)(=O)N2CCCC2)cc1	?	14µM
COc1cc(CN(C(=O)c2cccc(Cl)c2)c2ccccn2)cc(OC)c1OC	i	?
Cc1cccc(NC(=O)CSc2nc3ccc(NC(=O)COc4ccccc4C)cc3s2)c1	5µM	?
COc1cc(CNC(=O)c2ccc3nc(Cc4ccccc4)oc3c2)cc(OC)c1OC	?	14µM
CCCCCc1c(C)nc(Nc2nc(C)c3ccc(CC)cc3n2)[nH]c1=O	i	i
CS(=O)(=O)c1nc(S(=O)(=O)c2ccc(Cl)cc2)c(NCCc2ccccc2)s1	i	i
N#Cc1ccccc1-n1cccc1C=O	i	i
CCc1ccc(-c2noc(CN3CCCc4c(C(=O)NC(C)C)cccc43)n2)cc1	i	i
SMILES	FMDV Renilla	FMDV antiviral
CCOc1ccc(-c2nc(CSCC(=O)N3CCN(c4ccc(F)cc4)CC3)c(C)o2)cc1	i	i
CCc1ccc(C(C)NC(=O)CSc2nc(CN3CCOCC3)nc3ccccc23)cc1 (configuration not stated)	i	i
Cc1nc2cc(NC(C)C(=O)Nc3ccc(F)cc3F)ccc2o1 (configuration not stated)	i	i
CC(C)S(=O)(=O)c1oc(-c2ccc(F)cc2)nc1S(=O)(=O)c1ccccc1	i	?
CCOC(=O)Cn1nc(C)c(NC(=O)COc2ccc(Cl)cc2C)c1C	10µM	?
CC(C)n1ncc2cc(NC(=O)c3cc(S(=O)(=O)N4CCCCC4)ccc3N3CCCC3)cnc21	i	i
COc1ccc(-c2nc(CS(=O)(=O)CC(=O)NCc3ccc(OC(C)C)cc3)c(C)o2)cc1	i	i
CCOC(=O)N1CCc2c(sc(NCc3ccc(OCC)cc3)c2C(=O)Nc2ccc(OC)cc2OC)C1	i	25.1µM
O=C(CCn1nnc2ccccc21)OCC(=O)c1cccc(Br)c1	i	i
O=c1c2ccccc2nc(/C=C/c2cccc3ccccc23)n1-c1ccccc1Cl	25µM	?
C[N+](CCOCc1ccccc1)(CCOCc1ccccc1)CCOCc1ccccc1	28µM	?
COc1ccc(-c2cc(C(F)(F)F)nc(S(=O)(=O)CCCC(=O)Nc3ccccc3C(F)(F)F)n2)cc1OC	i	i
COc1cc(C)ccc1Oc1ccc(NC(=O)c2ccc3c(c2)NC(=O)CS3)cn1	25µM	?
CC(C)(C)c1ccc2c(c1)OCCOCCOCCOc1cc(C(C)(C)C)ccc1OCCOCCOCCO2	28µM	?
CCCc1nc2c(-c3ccc(OC)cc3)c(C)[nH]n2c(=O)c1Cl	i	i
CC1OC(OC2C(O)CC(OC3C(O)CC(OC4CCC5(C)C(CC[C@@H]6[C@@H]5CCC5(C)C(C7=CC(=O)OC7)CCC65O)C4)OC3C)OC2C)CC(O)C1O (some centres not stated)	0.562µM	0.251µM
CCOC(=O)Cn1nc(C)c(NC(=O)COc2ccccc2)c1C	i	i
Cc1[nH]c2ccccc2c1C(C(=O)O)N1CCN(C(c2ccccc2)c2ccccc2)CC1 (configuration not stated)	i	i
CCOc1ccc(OCC)c(S(=O)(=O)Nc2ccc(-c3cn4ccc(C)nc4n3)cc2)c1	i	i
